Bioassay records as filed in PubChem BioAssay.
MIN6 prolif: inducers of beta-cell replication in MIN6 cells; AID 2380; proliferation, % at 10 µM; 330,000 tested, 0.29% active; MIN6 cells proliferation, ATPlite luminescence, 48 h; cells starved in 0.2% serum; 100% = growth in 10% serum;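 active = compounds whose signal lies at least 3.5 SD above the mean of all wells on their plate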
CHT block: inhibitors of human choline transporter CHT. Q9GZV3. AID 488975. B-score at 10 µM. 310,000 tested, 0.86% active. CHT-expressing cells, membrane potential dye, choline response; active compounds read low;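 active = B-score over 3 SD under the library average, and starting fluorescence ratio not unusually high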;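 also: choline stimulus applied at its EC90 after an EC20 pre-addition; B-score computed on integrated fluorescence ratio after choline addition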
H9c2 TAG inh: reduces triacylglycerol accumulation in H9c2 cells. Nile Red lipid (TAG) fluorescence; cells loaded with 200 µM oleic acid. inhibition, % at 12.5 µM. 230,000 tested, 0.66% active;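 active = pattern-corrected inhibition of lipid staining of at least 50% with the nuclear-stain viability signal not falling by more than 50%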
CHT PAM: human CHT allosteric activation; 310,000 tested, 0.49% active; B-score at 10 µM; Q9GZV3; CHT-expressing cells, membrane potential dye, choline EC20; active compounds read high; LV-AA mutant CHT in HEK293 cells; AID 488977;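 active = initial fluorescence not abnormally high and integrated response B-score, plate-corrected, over 3 SD above library mean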
CHT act confirm: confirmation of human choline transporter (CHT) activators; CHT-expressing cells, membrane potential dye fluorescence (FDSS); % of choline EC20–EC90 response window; HEK293 expressing CHT LV-AA mutant; choline added at its EC20; activation, % at 10 µM; shares compounds with CHT PAM; 2,500 tested, 91% active; AID 504833;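 active = primary screen active, with duplicate mean activation above negative control mean plus 3 SD, cut at about 11% in these data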
HEK293 MP dye: activity in parental HEK293 cells lacking CHT. AID 623908. 2,500 tested, 62% active. shares compounds with CHT PAM. membrane potential dye fluorescence (FDSS); measured after EC20 choline addition. ratio readout change at 10 µM, hits read low;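 active = duplicate-averaged ratio beyond 3 SD from buffer wells, up or down, though filed actives are nearly all decreases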
A number is an active result; n = inactive; x = not tested or not shown. Only some compounds are listed: those with a hit (about 1.7% of all), similar ones and a draw of the others.

SMILES	MIN6 prolif	CHT block	H9c2 TAG inh	CHT PAM	CHT act confirm	HEK293 MP dye
O=S(=O)(c1ccc(C2=CSC3=NCCN23)cc1)N1CCOCC1	n	n	n	6.32	36.3	-40.3
Cc1noc(C)c1CSc1nc2ccccc2c(=O)n1-c1ccc(F)cc1F	n	n	n	11	n	n
CCCCCCC(=O)NNC(=O)CC(=O)Nc1ccccc1C(=O)O	n	n	x	n	x	x
CCC(OC(=O)c1ccc(S(C)(=O)=O)c([N+](=O)[O-])c1)C(=O)NC1C2CC3CC(C2)CC1C3 (centres undefined)	x	x	n	x	x	x
CC(C#N)(NC(=O)CN1CCN(S(=O)(=O)c2ccccc2C#N)CC1)C1CC1 (centres undefined)	n	x	n	x	x	x
CCOC(=O)Cc1nc2ccccc2n(CC#N)c1=O	n	n	n	n	x	x
COc1ccc(NC(=O)Cn2ccc3c(OC)cccc3c2=O)cc1	n	n	n	n	n	n
CCCn1c2c(c(=N)c3c1CCC3)CCC2	n	n	n	6.6	59	-52
CN(C)c1ccc2c3c(ccc(N(C)C)c13)C(=O)OC2	n	n	n	7.3	80	-96
O=C(NN1CCOCC1)NC12CC3CC(CC(C3)C1)C2	n	n	n	n	x	x
COc1ccc(/C=C/C(=O)NCC(=O)N2CCC(N(C)CCN3CCOCC3)CC2)cc1OC	n	n	x	n	x	x
CCCn1c(N)c(Sc2ccccc2[N+](=O)[O-])c(=O)n(CCC)c1=O	n	n	x	n	x	x
CCCCn1c(N)c(N(CCOC)C(=O)c2ccc(COc3ccccc3)o2)c(=O)[nH]c1=O	n	n	n	6.7	16	n
O=C(OCC(=O)N1CCCCC1)c1cc(NS(=O)(=O)c2ccc(Cl)c([N+](=O)[O-])c2)ccc1O	n	n	x	n	x	x
O=[N+]([O-])c1ccc(C[n+]2cccc3ccccc32)cc1	n	n	n	8.1	47	-46
CC(=O)Nc1ccc(NC(=O)c2ccc([N+](=O)[O-])cc2Cl)cc1	n	n	x	n	x	x
C(=N\Nc1nn2cnnc2c2ccccc12)/c1ccco1	n	n	n	n	35	-28
CCC(C)(C)n1nnnc1C(c1cccc(C#N)c1)N1CCN(c2cccc(C)c2C)CC1 (centres undefined)	n	n	x	n	26	n
Cc1ccc(C)c(S(=O)(=O)N2CCN(C(=O)c3n[nH]c(=O)c4ccccc34)CC2)c1	n	x	n	x	x	x
O=C(O)c1ccc(-c2sc(Nc3ccccc3)n[n+]2-c2ccccc2)cc1	n	n	x	n	x	x
C=CCn1c(SCc2c(C)noc2C)nc2ccccc2c1=O	n	n	x	6.6	27	n
O=C(COc1ccccc1)NCC(c1ccco1)N1CCN(c2ccc(F)cc2)CC1 (centres undefined)	n	n	n	n	13	n
CS(=O)(=O)N1CCCCC1c1cc(C(=O)Nc2ccccc2Cl)no1 (centres undefined)	x	x	n	x	x	x
Cc1cc(C)nc(NC(=NCCc2c[nH]c3ccccc23)NC(=O)Nc2ccccc2)n1	n	n	x	n	x	x
COC(=O)c1ccc(CSc2nc3ccccc3c(=O)n2-c2ccccc2)o1	n	n	n	8.6	19	n
SMILES	MIN6 prolif	CHT block	H9c2 TAG inh	CHT PAM	CHT act confirm	HEK293 MP dye
COc1ccc(C(C)=O)cc1CSc1nc2ccccc2c(=O)n1-c1ccccc1	n	n	x	n	x	x
Cc1cc(OC(C)C(=O)NCCCn2ccnc2)c2c(C)cc(=O)oc2c1 (centres undefined)	n	n	x	n	45	-39
Cc1noc(C)c1CSc1nc2ccccc2c(=O)n1-c1ccccc1	n	n	n	9.3	35	n
O=C(COc1coc(CN2CCc3ccccc3C2)cc1=O)Nc1ccc(F)cc1F	n	n	n	n	x	x
Cc1cc2ccccc2n1CCNC(=O)C1CCCC1	n	n	n	n	n	n
CC(=O)c1cnc(Nc2nc(C)c3ccc(C)cc3n2)nc1C	n	n	n	n	x	x
COC(=O)c1ccc(OC)c(CSc2nnc(COc3cccc(C)c3)o2)c1	n	n	x	n	19	n
Cc1ccc(C)c(CSc2nnc(-c3cccs3)n2Cc2ccco2)c1	n	n	n	7.14	60.2	n
CC(=O)c1ccc(OCCCC(=O)OCC(=O)Nc2ccc3[nH]c(=O)[nH]c3c2)cc1	n	n	n	n	x	x
NC(=O)COC(=O)c1cccc(S(=O)(=O)N2CCN(c3ccc(F)cc3)CC2)c1	n	n	n	n	x	x
CCC(C)(C)NC(=O)C(c1ccc(OC)cc1)N(C(=O)CCC(=O)Nc1cc(C)on1)C1CC1 (centres undefined)	n	n	x	n	x	x
